Reference: the supplement of paper PMC12669032
Unmarked numbers belong to inactive results.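 Rule for the calls: active = AUC reduced over 20% with Padj below 0.05 in at least 2 of 3 replicates; inactive = otherwise.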

Assays:
Assay in all cases: growth AUC relative to DMSO control (median of replicates) (fraction); higher = more growth (less inhibition), active = hit call of the paper
Details in all cases: 20 µM; 24 h
Akkermansia muciniphila = system: Akkermansia muciniphila
Outline: (§1)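 Each value is the median of three biological replicates, grown on separate days, of a gut bacterial monoculture incubated anaerobically at 37 °C in mGAM with 20 µM compound (1% DMSO). Cultures started at OD600 0.05 and were read at OD600 hourly for 24 h, with the minimum OD set to 0. Area under the growth curve was normalised to the plate median of solvent-only wells, or to row and column medians on the industrial chemical plate.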

Bacteroides caccae = system: Bacteroides caccae
Outline: as §1

Bacteroides clarus = system: Bacteroides clarus
Outline: as §1

Bacteroides dorei = system: Bacteroides dorei
Outline: as §1

Bacteroides stercoris = system: Bacteroides stercoris
Outline: as §1

[1] = system: Bacteroides thetaiotaomicron
Outline: as §1

Bacteroides uniformis = system: Bacteroides uniformis
Outline: as §1

[2] = system: Bifidobacterium longum subsp. longum
Outline: as §1

Clostridium difficile = system: Clostridium difficile
Outline: as §1

Collinsella aerofaciens = system: Collinsella aerofaciens
Outline: as §1

SMILES | growth AUC (Akkermansia muciniphila) | growth AUC (Bacteroides caccae) | growth AUC (Bacteroides clarus) | growth AUC (Bacteroides dorei) | growth AUC (Bacteroides stercoris) | growth AUC [1] | growth AUC (Bacteroides uniformis) | growth AUC [2] | growth AUC (Clostridium difficile) | growth AUC (Collinsella aerofaciens)
FC(F)C(F)(F)OCC(Cn1cncn1)c1ccc(Cl)cc1Cl (stereo not given) | 0.949 | 0.967 | 0.921 | 0.924 | 0.957 | 0.921 | 0.957 | 0.967 | 0.985 | 0.93
CNC(=O)Oc1ccccc1OC(C)C | 0.914 | 0.993 | 0.977 | 1.01 | 1.01 | 0.975 | 0.979 | 0.996 | 0.986 | 0.955
Oc1c(Cl)c(Cl)cc(Cl)c1Cl | 0.834 | 0.81 | 0.726 (active) | 0.758 | 0.684 | 0.794 | 0.636 (active) | 0.974 | 0.941 | 0.941
Nc1ncn[nH]1 | 0.877 | 1.04 | 1.01 | 1.02 | 0.931 | 1.01 | 0.997 | 1.02 | 1.01 | 0.995
CCC(C)c1cc([N+](=O)[O-])cc([N+](=O)[O-])c1OC(=O)C=C(C)C (stereo not given) | 1.15 | 0.986 | 0.74 (active) | 0.801 | 0.473 (active) | 0.802 | 0.479 (active) | 0.879 | 0.989 | 0.956
CNC(=O)Oc1cccc2c1OC(C)(C)C2 | 1.1 | 0.964 | 1.01 | 0.999 | 1.02 | 0.998 | 1 | 0.996 | 1 | 1.04
CCOP(=S)(OCC)SCSc1ccc(Cl)cc1 | 1.04 | 0.954 | 0.972 | 0.984 | 1.09 | 0.987 | 0.943 | 1.03 | 1 | 0.963
Cc1cc(Cl)ccc1O[C@H](C)C(=O)O | 1.04 | 0.841 | 1 | 0.982 | 1.15 | 0.991 | 0.958 | 1.01 | 0.972 | 0.968
CC(=O)CC(c1ccc(Cl)cc1)c1c(O)c2ccccc2oc1=O (stereo not given) | 0.928 | 0.939 | 0.873 | 0.958 | 0.91 | 0.938 | 0.777 (active) | 0.939 | 1.04 | 1.01
CCOP(=S)(OCC)SCS(=O)CC (stereo not given) | 1.03 | 0.99 | 0.994 | 1.01 | 1.05 | 1.02 | 0.994 | 1.03 | 0.972 | 1.01
CCCN(CCC)c1c([N+](=O)[O-])cc(S(C)(=O)=O)cc1[N+](=O)[O-] | 0.897 | 0.942 | 0.963 | 0.937 | 0.856 | 0.987 | 0.954 | 0.948 | 0.965 | 0.914
Oc1c(Br)cc(Br)cc1Br | 0.965 | 0.916 | 0.917 | 1.01 | 1.22 | 1.01 | 0.966 | 0.984 | 0.982 | 0.991
Cc1ccc(NC(=O)N(C)C)cc1Cl | 0.946 | 1.04 | 0.989 | 1.01 | 0.954 | 1 | 0.976 | 0.827 | 1.01 | 0.989
COC(=O)NCc1cc(/C(C)=N\OCc2cccc(C)n2)ccc1Cl | 1.07 | 0.936 | 0.984 | 0.949 | 0.939 | 0.995 | 0.902 | 1.03 | 0.968 | 0.969
COc1ccc(/C(=C/C(=O)N2CCOCC2)c2ccc(F)cc2)cc1OC | 0.998 | 1.05 | 0.959 | 0.953 | 0.921 | 0.997 | 0.984 | 0.958 | 1 | 0.952
CC(C)=CC1C(C(=O)OCc2coc(Cc3ccccc3)c2)C1(C)C (stereo not given) | 0.878 | 0.995 | 0.943 | 1 | 0.965 | 0.973 | 0.988 | 0.899 | 1.02 | 0.936
COP(=S)(OC)Oc1c(Cl)cc(C)cc1Cl | 0.999 | 0.966 | 0.993 | 0.964 | 0.958 | 1.01 | 0.97 | 0.98 | 0.985 | 0.975
CNC(=O)ON=C(CSC)C(C)(C)C | 0.989 | 1.01 | 0.992 | 0.929 | 1 | 0.986 | 1.04 | 0.999 | 1 | 0.983
Clc1cc(Cl)c(Cl)cc1Cl | 1.01 | 0.997 | 0.987 | 0.981 | 1.14 | 0.982 | 1.01 | 1.07 | 0.98 | 1.01

SMILES | growth AUC (Akkermansia muciniphila) | growth AUC (Bacteroides caccae) | growth AUC (Bacteroides clarus) | growth AUC (Bacteroides dorei) | growth AUC (Bacteroides stercoris) | growth AUC [1] | growth AUC (Bacteroides uniformis) | growth AUC [2] | growth AUC (Clostridium difficile) | growth AUC (Collinsella aerofaciens)
CC(C)C(C(=O)OC(C#N)c1cccc(Oc2ccccc2)c1)c1ccc(Cl)cc1 (stereo not given) | 0.88 | 0.977 | 1 | 0.935 | 1.1 | 1.02 | 0.986 | 0.765 | 1.01 | 0.903
CC[C@H]1CCCC(O[C@H]2CC[C@H](N(C)C)[C@@H](C)O2)[C@@H](C)C(=O)C2=C[C@@H]3[C@@H](C=C(C)[C@@H]4C[C@@H](O[C@@H]5O[C@@H](C)[C@H](OC)[C@@H](OC)[C@H]5OC)C[C@@H]34)[C@@H]2CC(=O)O1.CC[C@H]1CCCC(O[C@H]2CC[C@H](N(C)C)[C@@H](C)O2)[C@@H](C)C(=O)C2=C[C@@H]3[C@@H](C=C[C@@H]4C[C@@H](O[C@@H]5O[C@@H](C)[C@H](OC)[C@@H](OC)[C@H]5OC)C[C@@H]34)[C@@H]2CC(=O)O1 (stereo not given in full) | 0.986 | 1.01 | 0.979 | 1.04 | 0.888 | 1 | 0.987 | 0.889 | 1.03 | 0.958
Cc1occc1C(=O)Nc1ccccc1 | 0.899 | 1 | 0.958 | 1.04 | 0.952 | 1.02 | 1 | 1.02 | 1.05 | 0.959
COP(=O)(OC)O/C(C)=C/C(=O)N(C)C | 1.15 | 1.01 | 0.988 | 0.993 | 1.02 | 0.988 | 1.02 | 0.989 | 0.987 | 0.996
O=C(NCCc1ncc(C(F)(F)F)cc1Cl)c1ccccc1C(F)(F)F | 0.849 | 0.978 | 1.01 | 1 | 0.951 | 0.973 | 0.987 | 0.974 | 0.996 | 1
CC(C)N(C(=O)CCl)c1ccccc1 | 0.256 (active) | 1.02 | 0.969 | 1.01 | 0.978 | 0.933 | 0.96 | 0.946 | 0.965 | 1.05
N#Cc1cc(Br)c(O)c(Br)c1 | 1.11 | 0.896 | 0.951 | 0.924 | 0.875 | 0.997 | 0.988 | 1.05 | 0.98 | 0.968
CC(C)C1(C)N=C(c2nc3ccccc3cc2C(=O)O)NC1=O (stereo not given) | 0.971 | 1.01 | 1.02 | 0.957 | 1.03 | 0.992 | 1.01 | 0.967 | 0.958 | 0.962
CC1(C)C(C=C(Cl)Cl)C1C(=O)OC(C#N)c1ccc(F)c(Oc2ccccc2)c1 (mixture of isomers) | 1.08 | 1 | 1.01 | 0.995 | 0.95 | 1.01 | 0.98 | 0.975 | 0.979 | 0.947
Cc1ccccc1[N+](=O)[O-] | 1 | 0.996 | 1 | 1.02 | 1.01 | 1.01 | 0.995 | 0.991 | 1 | 1
CC(C)=NOCCOC(=O)[C@@H](C)Oc1ccc(Oc2cnc3cc(Cl)ccc3n2)cc1 | 0.861 | 0.965 | 1 | 0.958 | 0.876 | 0.937 | 0.899 | 0.924 | 0.981 | 0.954
CNC(=O)O/N=C(\C)SC | 0.938 | 0.99 | 0.981 | 1.03 | 1.06 | 0.988 | 0.988 | 0.91 | 0.999 | 1.03
Clc1ccc(C(c2ccc(Cl)cc2)C(Cl)(Cl)Cl)cc1 | 1.1 | 0.934 | 0.763 (active) | 0.955 | 0.127 (active) | 0.866 | 0.798 (active) | 0.886 | 0.943 | 0.869
CS(=O)(=O)c1cc(C(F)(F)F)ccc1C(=O)c1cnoc1C1CC1 | 1 | 1.08 | 1.01 | 1.02 | 0.921 | 1.02 | 0.994 | 0.982 | 1.05 | 1
COC(=O)COc1ccc(Cl)cc1Cl | 0.95 | 0.944 | 0.983 | 0.969 | 0.853 | 1.01 | 1.04 | 0.914 | 1 | 0.925
CNC(=O)N(C)c1nc2ccccc2s1 | 0.902 | 1.02 | 0.991 | 1 | 0.998 | 0.999 | 0.991 | 0.936 | 0.978 | 0.995
CC(Cl)(Cl)C(=O)O | 0.869 | 1.05 | 1.02 | 1.02 | 1.02 | 1.01 | 1.02 | 0.983 | 0.999 | 1.02
S=C1NCCN1 | 1.05 | 0.998 | 0.998 | 1.06 | 1.13 | 1.01 | 1.03 | 0.947 | 1.05 | 1.02
O=C1CCc2cccc3c2N1CC3 | 1.04 | 0.874 | 0.964 | 0.974 | 1.14 | 0.883 | 0.98 | 1.03 | 1.03 | 0.954
